According to PubChem BioAssay (NCATS):
Values joined by “and” are separate entries in the source; they are usually repeats but may differ in a detail not shown here. Equal entries are not always repeated. Results filed as inconclusive are left out. Some compounds were tested as several samples or in several runs, with calls that do not always agree. Active and inactive are the calls of the source. Unless noted, the rule behind the calls is not given here.

Columns and labels:
[1] = qHTS profiling of the MIPE4 collection as inhibitors of Plasmodium falciparum (DD2) proliferation (AID 743345); details: P. falciparum Dd2 in erythrocytes, SYBR Green DNA, 72 h; at 28.5 µM (top of the series) unless noted
How it was run: (§1)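 Erythrocytes infected with P. falciparum (0.3% parasitemia, 2.5% hematocrit) incubated with compounds 72 h at 37 C, 5% CO2. Lysis with saponin/Triton buffer containing SYBR Green I, overnight at room temperature in the dark; DNA fluorescence (485/535 nm) normalised to 0.29 uM artemisinin and DMSO.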

[2] = High-throughput drug toxicity screening in the BPDCN cell line Gen2.2 (AID 1224824); details: Gen2.2 BPDCN cells; at 45.8 µM (top of the series) unless noted;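 note: cells exposed to compounds for 48 h before reading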
How it was run: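 Seed 500 exponentially growing Gen2.2 cells/well; add compounds by pin tool; incubate 48 h, 37 °C, 5% CO2; add CellTiter-Glo, 15 min RT; read luminescence. % activity vs DMSO (100%) and bortezomib (0%).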

[3] = High-throughput drug toxicity screening in the BPDCN cell line Cal-1 (AID 1224825); details: Cal-1 BPDCN cell viability, qHTS; at 45.8 µM (top of the series) unless noted
How it was run: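 Exponentially growing Cal-1 cells, 500 per well in phenol red-free RPMI with 10% FBS, were exposed to compounds for 48 h at 37 °C, 5% CO2. Viability was read by CellTiter-Glo luminescence and normalised to DMSO (100%) and 9.2 uM bortezomib (0%).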

[4] = qHTS assay for measurement of the activity of small molecule inhibitors on Zika virus induced Caspase-3 activity in human iPSC derived neural progenitor cells (hNPCs) (AID 1224857; active = well fitted curve in the direction sought with a large enough effect; an effect the other way counts as inactive or inconclusive; note: nearly all actives have a fitted effect of over 65% in size; note: potency is the fitted concentration of half-maximal effect)
How it was run: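 Pretreat hNPCs with compound 1 h; infect ZIKV 2 FFU/cell; 6 h 37 C, 5% CO2; Caspase-Glo 3/7, 30 min RT; luminescence; normalize to no-virus and virus-only wells.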

[5] = qHTS Screen of the MIPE 4.0 Collection Against Ewings Sarcoma (RDES) (AID 1259252; active = well fitted curve in the direction sought with a large enough effect; an effect the other way counts as inactive or inconclusive; note: nearly all actives have a fitted effect of over 35% in size; note: potency is the fitted concentration of half-maximal effect)
How it was run: (§2)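 Compound titrations go onto adherent log-phase cells 4 h after seeding, incubate 48 h at 37C, then CellTiter-Glo luminescence reports viability relative to DMSO and cell-free controls.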

[6] = qHTS Screen of the MIPE 4.0 Collection Against Ewings Sarcoma (TC71) (AID 1259253; active = well fitted curve in the direction sought with a large enough effect; an effect the other way counts as inactive or inconclusive; note: nearly all actives have a fitted effect of over 40% in size; note: potency is the fitted concentration of half-maximal effect)
How it was run: as §2

[7] = qHTS Screen of the MIPE 4.0 Collection Against Ewings Sarcoma (EW8) (AID 1259255; active = well fitted curve in the direction sought with a large enough effect; an effect the other way counts as inactive or inconclusive; note: nearly all actives have a fitted effect of over 35% in size; note: potency is the fitted concentration of half-maximal effect;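 for viability: 100% = DMSO-treated cells and 0% = medium-only wells without cells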)
How it was run: as §2

[8] = P-glycoprotein substrates identified in KB-3-1 adenocarcinoma cell line, qHTS therapeutic library screen (AID 1346986; active = well fitted curve in the direction sought with a large enough effect; an effect the other way counts as inactive or inconclusive; note: nearly all actives have a fitted effect of over 60% in size)
How it was run: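 KB-3-1 parental cells and P-gp-overexpressing KB-8-5-11 (colchicine omitted during assay) plated at 500 cells/well, dosed in dose-response, incubated 72 h at 37 degree C. CellTiter-Glo luminescence read; KB-8-5-11 also tested with tariquidar.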

[9] = P-glycoprotein substrates identified in KB-8-5-11 adenocarcinoma cell line, qHTS therapeutic library screen (AID 1346987; active = well fitted curve in the direction sought with a large enough effect; an effect the other way counts as inactive or inconclusive; note: nearly all actives have a fitted effect of over 65% in size; note: potency is the fitted concentration of half-maximal effect)
How it was run: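 P-gp-mediated resistance screen: KB-8-5-11 cells treated 72 h with compounds in dose-response. CellTiter-Glo viability.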

[10] = qHTS profiling of the MIPE4 collection as inhibitors of Plasmodium falciparum (HB3) proliferation (AID 743347);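 note: plate controls were DMSO vehicle wells for no effect and artemisinin wells for full effect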; details: P. falciparum HB3 in erythrocytes, SYBR Green DNA, 72 h; at 28.5 µM (top of the series) unless noted
How it was run: as §1

[11] = qHTS Screen of the MIPE 4.0 Collection Against Ewings Sarcoma (TC32) (AID 1259256; active = well fitted curve in the direction sought with a large enough effect; an effect the other way counts as inactive or inconclusive; note: nearly all actives have a fitted effect of over 45% in size; note: potency is the fitted concentration of half-maximal effect)
How it was run: as §2

[12] = qHTS profiling of the MIPE4 collection as inhibitors of Plasmodium falciparum (3D7) proliferation (AID 743344);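 note: scaled between DMSO vehicle wells and 0.29 µM artemisinin as full inhibition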; details: P. falciparum 3D7 in erythrocytes, SYBR Green DNA fluorescence, 72 h; at 28.5 µM (top of the series) unless noted
How it was run: as §1

[13] = qHTS profiling of the MIPE4 collection as inhibitors of Plasmodium falciparum (DD2) proliferation (Rep 2) (AID 743346); details: P. falciparum Dd2 in erythrocytes, SYBR Green DNA, 72 h; at 28.5 µM (top of the series) unless noted
How it was run: as §1

[14] = qHTS assay for measurement of the activity of small molecule inhibitors on Zika virus induced Caspase-3 activity in human astrocytoma cells (AID 1224859; active = well fitted curve in the direction sought with a large enough effect; an effect the other way counts as inactive or inconclusive;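 note: plate controls were ZIKV-infected untreated cells for no effect and uninfected cells for full effect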)
How it was run: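 Human SNB-19 astrocytoma cells in RPMI 1640 with 10% FBS receive compound one hour ahead of Zika virus at 2 FFU/cell. After 6 h infection, caspase-3/7 activity is detected by Caspase-Glo luminescence.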

[15] = Identifying Small Molecule Inhibitors of Pancreatic Cancer Stem Cells (SN12C, Adherent) (AID 1259358; active = well fitted curve in the direction sought with a large enough effect; an effect the other way counts as inactive or inconclusive;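 note: potency is the fitted concentration of half-maximal effect; cell survival measured after 48 h of compound exposure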)
How it was run: (§3)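 Viability is scored by CellTiter-Glo luminescence 48 h after dosing, expressed as percent activity against vehicle and no-cell references. Spheroid formats rely on cells cultured 14 days in stem cell media beforehand.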

[16] = Identifying Small Molecule Inhibitors of Pancreatic Cancer Stem Cells (Panc1, Spheroid) (AID 1259359; active = well fitted curve in the direction sought with a large enough effect; an effect the other way counts as inactive or inconclusive;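 note: potency is the fitted concentration of half-maximal effect; compound exposure lasted 48 h before reading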); details: Panc1 spheroid cancer stem cell viability
How it was run: as §3

[17] = Identifying Small Molecule Inhibitors of Pancreatic Cancer Stem Cells (A278, Adherent) (AID 1259361; active = well fitted curve in the direction sought with a large enough effect; an effect the other way counts as inactive or inconclusive; note: nearly all actives have a fitted effect of over 35% in size)
How it was run: as §3

[18] = Identifying Small Molecule Inhibitors of Pancreatic Cancer Stem Cells (Panc1, Adherent) (AID 1259362; active = well fitted curve in the direction sought with a large enough effect; an effect the other way counts as inactive or inconclusive; note: potency is the fitted concentration of half-maximal effect); details: Potency: viability
How it was run: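 Pre-formed 14-day tumor spheroids or adherent cells dosed and incubated 48 h, 37C, 5% CO2. Viability assessed by CellTiter-Glo.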

SMILES | parasite growth remaining, % of DMSO control (lower = more inhibition) [1] | cell viability, % of control (lower = more cytotoxic) [2] | viability (% of control) [3] | Potency [4] | Potency [5] | Potency [6] | Potency [7] | Potency [8] | Potency [9] | growth, % of control [10] | Potency [11] | parasite growth, % of DMSO control [12] | parasite growth, % of control (lower = inhibition) [13] | Potency [14] | Potency [15] | Potency [16] | IC50 (viability decrease) [17] | Potency [18]
O=C(O)c1ccccc1C(=O)Nc1ccc(-c2ccccc2)cc1 | 104% | 156% | 111% | inactive | inactive | inactive | inactive | inactive | inactive | – | – | – | – | – | – | – | – | –
CCC(CC)[C@H](NC(C)=O)[C@@H]1[C@H](O)[C@@H](C(=O)O)C[C@@H]1N=C(N)N | – | 81.8% | 105% | inactive | inactive | inactive | inactive | – | inactive | 97.8% | inactive | – | – | – | – | – | – | –
NC1CCC(Nc2nc(Nc3ccc(C(=O)N4CCCCC4)cc3)c3ncn(-c4cccc(F)c4)c3n2)CC1 (centres undefined) | 89.1% | 208% | 101% | 16.6 µM (active) | inactive | inactive | inactive | – | – | – | inactive | 113% | 47.7% | – | – | – | – | –
C=CCc1ccc(O)c(-c2ccc(O)c(CC=C)c2)c1 | – | 34.9% | 21.1% | inactive | – | – | – | – | – | 3.7% | – | 22.1% | 27.4% | inactive | – | – | – | –
O=C(Nc1ccccc1Br)N[C@@H]1CCN(c2ccc(C(F)(F)F)cn2)C1 | – | 266% | 101% | inactive | – | – | – | – | – | 71.2% | – | 73.6% | 82.5% | inactive | – | – | – | –
CO[C@H]1C[C@@H]2CC[C@@H](C)[C@@](O)(O2)C(=O)C(=O)N2CCCC[C@@H]2C(=O)O[C@H]([C@H](C)C[C@@H]2CC[C@H](OP(C)(C)=O)[C@H](OC)C2)CC(=O)[C@H](C)C=C(C)[C@@H](O)[C@@H](OC)C(=O)[C@H](C)C[C@H](C)C=CC=CC=C1C | – | 10.4% | 5.8% | inactive | – | – | – | – | – | 8.46% | – | 4.92% | 9.19% | inactive | – | – | – | –
CO[C@H]1C[C@@H]2CC[C@@H](C)[C@@](O)(O2)C(=O)C(=O)N2CCCC[C@@H]2C(=O)O[C@H]([C@@H](C)C[C@@H]2CC[C@H](O)[C@H](OC)C2)CC(=O)[C@H](C)C=C(C)[C@@H](O)[C@@H](OC)C(=O)[C@H](C)C[C@H](C)C=CC=CC=C1C | 9.31% | 5.13% | 2.54% | inactive | – | – | – | – | – | 6.63% | – | 5.33% | 7.75% | inactive | – | – | – | –
Cc1ccc([C@@H]2O[C@H](CO)[C@@H](O)[C@H](O)[C@@H]2O)cc1Cc1ccc(-c2ccc(F)cc2)s1 | 118% | 126% | 48.1% | inactive | – | – | – | inactive | inactive | 310% | – | 134% | 75.3% | inactive | – | – | – | –
O=C1C(Cl)=C(NCCN2CCOCC2)C(=O)c2ncccc21 | 18% | 2.36% | 0.784% | 2.35 µM (active) | 8.33 µM (active) | 6.62 µM (active) | 3.72 µM (active) | – | 20.9 µM (active) | 10.3% | 2.64 µM (active) | 15.2% | 16% | – | 6.62 µM (active) | 3.72 µM (active) | 3.32 µM (active) | 1.66 µM (active)
CCc1ccc(OCc2ccccc2C(=O)Nc2ccc3nc(C)cc(N)c3c2)cc1 | 6.22% | 7.97% | 4.73% | inactive | 9.35 µM (active) | 7.43 µM (active) | 7.43 µM (active) | – | 7.43 µM (active) | 10% | 9.35 µM (active) | 5.35% | 24.8% | – | – | – | – | –
COCCOc1nc(-c2ccc(Cl)c(Cl)c2)n(-c2ccc(NC(=O)CCl)cc2)n1 | – | 114% | 37.2% | inactive | – | – | – | – | inactive and 14.6 µM (active) | 30.2% | – | – | 31.7% | inactive | – | – | – | –
Cc1cccc(Nc2nc(-c3ccncc3)cs2)c1 | 71% | 75.6% | 82.9% | inactive | – | – | – | – | – | 17.7% | – | – | 42.6% | inactive | – | – | – | –
